# Bioassay records deposited in PubChem BioAssay by National Center for Advancing Translational Sciences (NCATS).
# Shown are actives, neighbours in structure and some others; about 4.6% of the full set was active somewhere.
# TRHR agonist: agonists of human TRH receptor. P34981. TRHR cells, calcium flux fluo-8, FDSS agonist mode. activation, % at 2 µM. actives 0.18% (n = 360,000). AID 493084; further: 0% is about no effect
#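 Agonist-mode FDSS calcium read (Ex 480/Em 530, 1 s cycles) in 1536-well TRHR cells with fluo-8 dye, after 10-cycle baseline and 23 nL compound addition; TRH at EC20 (10 nM final) added afterwards for the enhancer phase.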
# D1 ag: human D1 receptor agonism | P21728 | HEK293 T-REx D1 cells, calcium flux, agonist mode | activation, % at 2 µM | actives 1% (n = 360,000); further: 0% is about no effect
# Target sequence (P21728 whole entry, looked up): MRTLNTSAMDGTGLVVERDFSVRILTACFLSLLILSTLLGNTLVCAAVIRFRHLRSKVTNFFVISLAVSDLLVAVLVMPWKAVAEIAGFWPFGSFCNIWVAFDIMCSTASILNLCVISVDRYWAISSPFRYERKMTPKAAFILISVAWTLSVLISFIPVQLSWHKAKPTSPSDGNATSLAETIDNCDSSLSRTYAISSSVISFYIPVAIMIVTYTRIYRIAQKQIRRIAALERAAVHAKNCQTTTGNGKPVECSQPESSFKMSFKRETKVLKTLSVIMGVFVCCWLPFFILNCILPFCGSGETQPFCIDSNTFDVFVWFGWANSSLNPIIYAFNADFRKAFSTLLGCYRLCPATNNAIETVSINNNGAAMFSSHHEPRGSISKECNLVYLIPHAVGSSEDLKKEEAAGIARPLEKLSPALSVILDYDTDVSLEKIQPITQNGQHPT
#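 Inducible HEK293 T-REx D1 cells, force-coupled to calcium signalling, were plated at 4000 cells/well with tetracycline and held overnight at 30 C. After no-wash calcium dye loading, compound-evoked calcium rise over 180 s flagged agonists.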
# TRHR PAM: allosteric enhancers of human TRH receptor; P34981; TRHR cells, fluo-8 calcium fluorescence, EC20 TRH enhancement; enhancement, % at 2 µM; actives 0.66% (n = 360,000); in the data active means enhancement above about 30%; further: 0% is about no effect
#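 TRHR-expressing cells loaded with fluo-8 calcium dye were read kinetically (ex 480/em 530) during compound addition, then stimulated with an EC20 of TRH (10 nM final). Enhancement of the Gq-mediated intracellular calcium response was scored.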
# D1 PAM: potentiators of human D1 dopamine receptor | HEK293 TREx D1 cells, calcium flux, dopamine EC20 potentiation | P21728 | potentiation, % at 10 µM | actives 0.036% (n = 360,000); in the data active means potentiation above about 30%; further: 0% is about no effect
# D1 antagonist: blocks dopamine activation of the human D1 receptor; HEK293 TREx D1 cells, calcium flux, dopamine EC80; stronger effect = lower value; activity change, negative = inhibition, % at 10 µM; actives 3.2% (n = 360,000); AID 504652; in the data active means activity change below about -30%; further: on the % scale 0 is the no-effect control and ±100 the full control effect
#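 Tetracycline-induced HEK293 Trex D1 cells, force-coupled to calcium, dye-loaded; compounds added and read 180 s, then EC80 dopamine added and calcium flux tracked kinetically another 180 s.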
# * marks the source's active call; other numbers are inactive results; . = no result shown. Unless noted, no stated cut-off is given here; in the data, active means activation above about 30%; inactive means the rest.
SMILES,TRHR agonist,D1 ag,TRHR PAM,D1 PAM,D1 antagonist
O=C(COc1ccccc1-c1ccccc1)N/N=C/c1cccc2ccccc12,1,3,5,3,-1
O=C(Nc1sc2c(c1C(=O)NCC1CCCO1)CCC2)c1cc(=O)c2cc(Cl)ccc2o1 (stereo unspecified),0,0,12,2,-10
COc1ccc(C2=NOC(COc3ccc([N+](=O)[O-])cc3)C2)cc1 (stereo unspecified),0,9,1,-10,-32*
CC(=O)N1N=C(c2ccc(Cl)cc2)OC1(C)C,0,0,34*,4,16
COc1cc(Cl)c(NC(=O)CCS(=O)(=O)c2ccc3c(c2)NC(=O)CO3)c(OC)c1,0,-2,31*,-3,14
O=S(=O)(NCc1ccccc1)c1ccc(S(=O)(=O)N(Cc2ccccn2)Cc2ccco2)cc1,-1,26,-2,-11,-34*
Cc1nc(NC(=O)c2ccccc2)sc1C1(C)CC(c2ccccc2F)=NO1 (stereo unspecified),0,1,0,-2,-33*
CCCN(CCC)C(=O)Cn1c(=O)n(-c2ccc(CC)cc2)c(=O)c2ccc(C(=O)NCCc3ccccc3)cc21,-1,5,-2,1,8
COc1cc(NC(=O)c2ccc(C)cc2)ccc1NC(=O)c1cc2ccccc2o1,-1,4,-4,-6,4
O=C(CS(=O)(=O)Cc1ccccc1)N1CCN(Cc2ccc3c(c2)OCO3)CC1,0,5,1,-1,-37*
COC(=O)C1=C(C)N(Cc2ccccc2)C(=O)N[C@H]1c1ccccc1,0,100*,7,-6,-6
NC(=O)CSc1nnc2sc3ccccc3n12,0,1,14,32*,-15
COc1cccc2cc(-c3nnc(SCC(=O)Nc4ccc(NC(C)=O)cc4)n3C)oc12,0,1,-1,-2,-57*
O=C(c1ccc(-c2ccccc2)cc1)c1ccccc1C(=O)N1CCOCC1,0,2,4,-4,14
COc1ccc(NS(=O)(=O)c2ccc3c(c2)CC(C)N3C(C)=O)c(OC)c1 (stereo unspecified),2,15,3,-4,-10
CC(=O)c1ccc(N2CCN(C(=O)CCCCn3c(=O)[nH]c4ccccc4c3=O)CC2)cc1,0,5,2,-5,-32*
COc1cccc(CNS(=O)(=O)c2cc3[nH]c(=O)c(=O)[nH]c3cc2C)c1,0,2,31*,7,1
CCOC(=O)C1CCCN(C(=O)c2ccc3c(c2)N(Cc2ccc(Cl)cc2)C(=O)c2ccccc2S3=O)C1 (stereo unspecified),0,2,-6,2,1
COc1ccc(CNC(=O)Cn2c(SCC(=O)N(C)c3ccccc3)nc3ccccc32)cc1,0,8,-8,2,-6
CC(=O)c1cccc(NC(=O)CCCSc2ccccc2)c1,0,15,-9,.,-39*
Cn1ccnc1SCC(=O)Nc1cccc2ccccc12,0,2,-8,-7,-34*
CC(=O)Nc1ccc(S(=O)(=O)Nc2ccccc2N2CCOCC2)cc1Cl,1,1,-9,8,-1
FC(F)C(F)(F)c1cc(-c2ccc(Cl)cc2)n[nH]1,-1,86*,5,1,-46*
COc1ccc(CCNCC(O)COc2c(C)cccc2C)cc1OC (stereo unspecified),1,7,1,-11,-38*
CCCOc1ccc(C2c3c(-c4ccccc4O)n[nH]c3C(=O)N2CCc2ccccc2)cc1OCC (stereo unspecified),1,6,27,2,0
SMILES,TRHR agonist,D1 ag,TRHR PAM,D1 PAM,D1 antagonist
CCOC(=O)C1CCN(C(=O)CS(=O)(=O)Cc2nc(-c3ccccc3Cl)oc2C)CC1,-1,9,5,-10,-40*
Cc1ccc(NC(=O)c2c(C)oc3ccc(O)c(CN4CCCCCC4)c23)c(C)c1,-1,9,0,1,16
CN1CCN(C(=O)CCCN2C(=O)/C(=C/c3ccc(Cl)cc3)SC2=S)CC1,1,10,5,-13,-61*
CN(C)c1ccc(CNC(=O)c2cc(S(=O)(=O)N3CCCC3)cn2C)cc1,0,8,2,-6,-12
COc1ccc2c(c1)c1c(c(=O)n(-c3ccc(C)cc3)c(=O)n1CC(=O)Nc1cc(C)ccc1C)n2C,-1,2,-2,-1,14
O=C(c1ccccc1)N(Cc1ccccc1)Cc1ccccc1,1,1,-7,-9,-13
CC[C@@H](C)CN1C(=O)N[C@@H](CCc2ccccc2)C(C(C)=O)=C1C,-1,1,-2,0,15
Cc1ccc(-c2nn(-c3ccc(F)cc3F)c3c2cnc2c(F)cccc23)cc1,1,3,-3,0,-20
CCOc1ccc(NC(=O)C(C)n2c(=O)cc(C)c3c(C)nn(-c4ccccc4)c32)cc1 (stereo unspecified),1,0,3,-3,11
COc1ccc(Cn2c(=O)c3oc4ccccc4c3n(Cc3cccc(F)c3)c2=O)cc1,0,9,0,-6,6
COc1ccc(C(NC(=O)CN2C(=O)NC3(CCc4ccccc43)C2=O)c2ccc(OC)cc2)cc1 (stereo unspecified),1,2,2,-7,-7
Nc1ccccc1NC(=O)CCn1c(=S)[nH]c2ccccc2c1=O,0,2,-2,-6,-10
Cc1ccccc1Nc1nnc(-c2ccc(C)c(S(=O)(=O)NCC3CCCO3)c2)c2ccccc12 (stereo unspecified),-1,2,-6,3,-26
CCCn1nnnc1NC(=O)c1cc(Br)ccc1OC,0,0,30*,-3,3
CCC(=O)c1ccc(N2CCCCC2)c(F)c1,0,-1,-1,-4,-55*
CCC1CCCCN1C(=O)CCn1ccnc1 (stereo unspecified),0,5,32*,4,6
COc1ccc(OC)c(-c2c3cc(O)c(=O)cc-3oc3cc(O)c(O)cc23)c1,16,44*,25,-2,0
CCCCN(CC)CCNC(=O)C1CCN(c2nnc(C)c3c(C)n(-c4ccc(C)cc4)nc23)CC1,0,1,3,-1,1
CCc1cccc(-n2c(=O)c3cccnc3n2CC(=O)NCc2ccccc2Cl)c1,1,3,-13,-4,8
CCCOc1ccc(Nc2nc(SC)ncc2C(=O)OCC)cc1,0,-1,7,1,12
COc1cc2[nH]c(=S)n(C3CC3)c(=O)c2cc1OC,0,3,2,0,-31*
CS(=O)(=O)c1ccccc1C(=O)Nc1cccc(-c2nc3ccccc3o2)c1,0,1,4,1,-14
CCCCCC(O)(CCN1CCCCC1)c1ccc(OCC)cc1 (stereo unspecified),0,35*,6,-1,-2
